Mtb MbtI inh – MbtI salicylate synthase inhibitors, primary screen, biochemical, fluorescence intensity; P9WFX0; actives 0.89% (n = 100,000); purified MbtI enzyme, fluorescence intensity read-out; inhibition, % (test concentration not listed); AID 493033, 2011; in the data active = inhibition mostly above about 56%, no sharp cut-off; inactive = mostly below about 77%
Target sequence (P9WFX0 whole entry, looked up): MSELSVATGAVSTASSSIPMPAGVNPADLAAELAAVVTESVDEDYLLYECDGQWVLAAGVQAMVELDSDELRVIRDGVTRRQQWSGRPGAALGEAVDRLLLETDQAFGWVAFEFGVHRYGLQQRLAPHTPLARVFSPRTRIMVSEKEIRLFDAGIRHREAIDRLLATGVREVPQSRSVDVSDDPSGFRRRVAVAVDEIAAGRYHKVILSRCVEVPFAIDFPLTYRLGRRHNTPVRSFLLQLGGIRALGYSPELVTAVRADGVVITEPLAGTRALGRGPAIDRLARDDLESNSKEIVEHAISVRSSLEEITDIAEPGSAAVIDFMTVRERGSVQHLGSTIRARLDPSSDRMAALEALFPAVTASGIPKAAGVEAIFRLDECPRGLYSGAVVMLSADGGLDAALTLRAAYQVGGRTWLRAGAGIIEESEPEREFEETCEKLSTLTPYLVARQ
MenB inh – M. tuberculosis MenB inhibitors, primary screen, biochemical, absorbance; 1,4-dihydroxy-2-naphthoyl-CoA synthase (Mycobacterium tuberculosis (strain ATCC 25618 / …; MenB enzyme assay, absorbance read-out; inhibition, % (concentration not given with the values); actives 0.43% (n = 100,000); AID 540299, 2011; in the data active = inhibition above about 21%, passing the limit was not always enough
PV pol inh – poliovirus RdRp elongation inhibitors, primary screen, biochemical, fluorescence polarization, total intensity; Genome polyprotein (Poliovirus type 1 (strain Mahoney)), P03300; poliovirus polymerase elongation; active compounds read low; % elongation, % (compound at 16.7 µg/mL); actives 0.66% (n = 150,000); AID 588519, 2011; in the data active = % elongation below about 90%
AID504770 – growth inhibition of E. coli YBA685, primary screen, V. cholerae RctB inhibitors. E. coli YBA685 rctB-dependent plasmid, OD600 growth, 3 h; active compounds read low. actives 0.27% (n = 130,000). z-score (test concentration not listed); in the data active = z-score below about -2, passing the limit was not always enough
The depositor's hits bear a star; i = inactive; / = no result shown. The list is not random: actives were taken first. Their share in the collection is about 1.5%.

SMILES | Mtb MbtI inh | MenB inh | PV pol inh | AID504770
Cc1ccc(C=C2C(=O)NC(=O)NC2=O)cc1 | 22 | -54 | 99 | -4.7*
CC(C)=NNc1nc(Cl)c(C#N)c(Cl)c1Cl | 61* | -3 | 101 | -0.6
CCOC(=O)Oc1cc2oc(=O)sc2cc1Cl | 22 | 6 | 98 | -0.15
Cc1[nH]c(=S)sc1CC(=O)N(C)Cc1ccccc1Cl | 76* | -12 | 104 | 0.6
O=C(Nc1nn(Cc2c(F)cccc2Cl)cc1Br)C1CCCO1 (stereo not given) | -9 | -14 | 104 | -0.35
Cc1nn(CC(C)C)c(Cl)c1C(=O)N1CCCC1c1nc2ccccc2s1 (stereo not given) | 2 | -6 | 104 | -0.7
CCS(=O)(=O)n1nc(-c2ccco2)nc1SC | 82* | -14 | 96 | 0.65
N#Cc1cc2c([nH]c1=S)CCCC2 | 102* | -217 | 98 | -0.1
Cc1ccc(C)n1-c1nnc(N2CCC(C(=O)NC(C)c3ccc4c(c3)OCCO4)CC2)s1 (stereo not given) | -1 | -18 | 104 | 0.2
COC(=O)/C=C1/OC(c2ccccc2)=CC1=O | 89* | -25 | 139 | 1.6
O=C(Nc1ccc(N2CCOCC2)c2nonc12)c1ccco1 | 1 | -3 | 99 | 1.4
O=C(Oc1ccc(Br)cc1F)C1CC(=O)N(c2ccc3c(c2)OCCO3)C1 (stereo not given) | 2 | -33 | 87* | -0.9
Cc1nc2scc(-c3ccccc3)c2c(=O)n1/N=C/N(C)C | 5 | -16 | 44 | -0.15
COc1ccc(NC(=O)C(C)n2sc3ccccc3c2=O)c(OC)c1 (stereo not given) | 1 | 4 | 101 | -0.15
O=C1CC(c2nnc(Cc3cccc(Cl)c3)o2)CN1c1ccccc1 (stereo not given) | / | / | 103 | /
O=C(CC(c1cccs1)N1Cc2ccccc2C1=O)NCCN1CCOCC1 (stereo not given) | -9 | 2 | 101 | -2.2*
CCc1nnc(NC(=O)c2sc3nc4c(cc3c2N)CCCC4)s1 | / | -25 | 100 | -0.2
COC(=O)c1cc(N2C(=O)C3C4C=CC(C)(O4)C3C2=O)ccc1Cl (stereo not given) | 81* | -7 | 104 | -0.55
COc1ccc(CCN(C)c2nc(N)c3c(N)nc(SCC(=O)O)cc3c2C#N)cc1OC | -110 | -28 | 72* | -1.1
O=c1[nH]c(=S)[nH]nc1Cc1ccc(Cl)c(Cl)c1 | 58* | -27 | 102 | -0.4
Cc1nc(-c2cccnc2)[nH]c(=O)c1CC1CC1 | / | / | / | -3*
Cc1ccc(CNC(=O)Nc2cn(CC(C)C)c(=O)c3ccccc23)cc1 | / | / | 28* | /
Cn1c(=O)n(C)c2cc(N3CCCCC3)c(NC(=O)C(C)(C)C)cc21 | 3 | 14 | 100 | 0.5
CC(OC(=O)c1cccnc1SC(C)C(N)=O)C(N)=O (stereo not given) | 6 | -3 | 103 | 0.85
CCOc1ncccc1C(=O)Nc1c(C)cc(C)cc1Cl | 5 | -28 | 106 | 0.05
SMILES | Mtb MbtI inh | MenB inh | PV pol inh | AID504770
C=C(C)CN(CC)C(=O)CSc1nc2ncc(Cl)cc2[nH]1 | 65 | -19 | 88* | 0.25
O=C1Cc2ccccc2C(=O)N1Cc1ccc2c(c1)OCO2 | -4 | / | 75* | -0.25
O=c1[nH]cc(N=Cc2cccnc2)c(=O)[nH]1 | 3 | 6 | 104 | -0.15
CNC(=S)NNc1ncc(C(F)(F)F)cc1Cl | 24 | -4 | 101 | -0.25
CCc1ccc(NC(=O)CSc2nc3n[nH]c(C)c3c(=N)n2-c2ccc(C)cc2)cc1 | / | / | 86* | /
N#Cc1cc2c(nc1SCC(=O)O)CCC2 | / | 6 | 108 | -2.4*
O=C(Cn1cc(SCc2ccc(C(F)(F)F)cc2)c2ccccc21)N1CCCCC1 | / | / | 44* | /
CCn1cc(C(=O)O)c(=O)c2cc(Cl)ccc21 | / | / | / | 0.25
CCC(N)C12CC3CC(CC(C3)C1)C2 (stereo not given) | / | 0 | 86* | 0.95
Cc1ccc(C(=O)C2CCN(C(=O)Cc3ccccc3)CC2)cc1 | -4 | -5 | 100 | 0.7
O=C(CCS(=O)(=O)c1ccccc1)N(Cc1cccnc1)c1nc2ccc(F)cc2s1 | / | / | 100 | /
CCOCC(O)CN (stereo not given) | -4 | -10 | 100 | -0.4
COc1ccc(OC)c(CNC(=O)Nc2cn(CC(C)C)c(=O)c3ccccc23)c1 | / | / | 25* | /
Cc1cccc(OCCCC(=O)O)c1 | -1 | / | 101 | 1.1
O=C(CNc1ccccc1)N/N=C/c1ccc(N2CCOCC2)cc1 | 120 | 0 | 102 | -0.25
O=C(OCC(=O)N1CCNC1=O)C1=COCCO1 | 0 | 7 | 104 | -0.7
CCCCNC(=O)C1CCN(Cc2ccccc2OCC)CC1 | -1 | -3 | 102 | -4.9
O=C(CSc1nnnn1C1CC2C=CC1C2)Nc1cccc(C(=O)O)c1 (stereo not given) | 4 | 16 | 98 | 0
Cc1nc2c3cccnc3nn2c(C)c1CCC(=O)NCc1ccccc1 | / | / | 104 | /
Cc1nonc1NC(=O)Nc1cccnc1 | / | -11 | 103 | -2*
Cc1ccc(C)c(N2CCN(C(=O)Nc3cn(CC(C)C)c(=O)c4ccccc34)CC2)c1 | / | / | 77* | /
CCn1cc(C(=O)O)c(=O)c2cc3c(cc21)OCO3 | -1 | -7 | 102 | -3.8*
Cc1scc(-c2ccccc2)[n+]1CCO | 54* | -3 | 104 | -0.25
Cc1ccc(N2CCN(C(=O)c3cnn(-c4ccc(C)c(C)c4)c3C3CCNCC3)CC2)c(C)c1 | / | / | 74* | /
CC(C)CNS(=O)(=O)c1ccc2nc(NC(=O)c3ccccn3)sc2c1 | 68* | -89 | 107 | 1.8
SMILES | Mtb MbtI inh | MenB inh | PV pol inh | AID504770
Cc1ccc(S(=O)(=O)NCCSc2nncn2-c2ccc(C)c(Cl)c2)cc1 | 6 | -13 | 103 | 1.4
CC1=NN(c2ccccc2)C(=O)C1(C)N (stereo not given) | -1 | -10 | 105 | 0.95
CCCC(C(=O)O)N1C(=O)/C(=C/c2ccccc2Cl)SC1=S (stereo not given) | / | / | / | 0.2
NC(=O)C1CCN(C2=NC(=O)/C(=C/c3cn(-c4ccccc4)nc3-c3cccs3)S2)CC1 | -35 | -43 | 103 | -1.3
CCOC(=O)c1sc(Br)nc1C | / | / | / | 0.95
COCC(C)n1cccc1 (stereo not given) | -11 | -28 | 101 | 0.45
CCCCCCSc1n[nH]c(=O)[nH]c1=O | -8 | -9 | 86* | -0.4
CN(C)C(=O)CSc1ccccc1C(=O)OCC(=O)NC1(C#N)CCCC1 | -6 | -31 | 104 | -0.45
CCn1c(=O)ccc2cc(OC)ccc21 | 13 | -279 | 101 | -0.25
Cc1cccc2nc(CSC(=S)NCc3cccnc3)cn12 | / | / | / | -3.7*
Clc1ccc(Cn2nnc3ccccc32)cc1Cl | -1 | -66 | 104 | 1.3
Cc1ccc(C(=S)N2CCOCC2)cc1 | 97* | 1 | 98 | 0
CCOc1ccc(NC2=CC(=O)C=CC2=O)cc1 | 98* | / | 100 | 0.9
Cc1ccc(C(=O)CC(NCCc2c[nH]c3ccccc23)C(=O)O)cc1 (stereo not given) | / | 47* | 103 | -1.7
CN(C)C(=O)COc1ncnc2ccccc12 | -1 | / | 102 | -0.6
